Experiment [1] in a line: ATG_NFI_CIS: Attagene CIS-FACTORIAL HepG2 Assay for human Nuclear Factor I (NFI) (AID 2282989). As to conditions: HepG2 cis-regulatory reporter, NFI response element transcription; actives raise or lower the signal. An outline of the steps: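 HepG2, transient MRTU, 24 h exposure; RNA→cDNA→PCR→FAM label→HpaI→CE fluorescence. Bidirectional fit, DMSO = baseline.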
The target in experiment [2] is Myc proto-oncogene protein (Homo sapiens) (UniProt P01106). Description: ATG_Myc_CIS: Attagene CIS-FACTORIAL HepG2 Assay for human Myelocytomatosis (Myc) Proto-Oncogene Transcription Factor (AID 2282990). As to conditions: HepG2, Attagene cis-reporter transcription factor activity; actives raise or lower the signal. An outline of the steps:
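Cells of the HepG2 human liver line bear multiple cis-driven reporter transcription units. Reporter mRNA after 24 h exposure is reverse-transcribed, amplified, labelled and resolved by capillary electrophoresis, with gain- or loss-of-signal fitting relative to DMSO.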

Experiment [3] is described as follows: ATG_NF_kB_CIS: Attagene CIS-FACTORIAL HepG2 Assay for human Nuclear Factor Kappa B (NF-kB) (AID 2282991). The following applies: HepG2 Attagene cis-factorial NF-kB reporter mRNA; actives raise or lower the signal. An outline of the steps:
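HepG2, transient multi-reporter transfection, cis promoter elements (endogenous TFs). 24 h exposure. Total RNA → RT → PCR → 6-FAM label → HpaI → CE. Gain/loss vs DMSO.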

Experiment [4] is described as follows: ATG_NRF2_ARE_CIS: Attagene CIS-FACTORIAL HepG2 Assay for human Nuclear Factor Erythroid 2 Related Factor 2 (NFR2) response to Antioxidant Response Elements (ARE) (AID 2282992).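 As to AC50: reporter mRNA level measured by RT-PCR and capillary electrophoresis fluorescence.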 As to conditions: HepG2 Attagene ARE/NRF2 reporter, transcription factor activity; actives raise or lower the signal. An outline of the steps: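 Multiplexed reporter mRNA profiling in HepG2 after a 24 h chemical exposure. Curves fitted in both directions relative to DMSO negative control.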

The nature of experiment [5]: ATG_Oct_MLP_CIS: Attagene CIS-FACTORIAL HepG2 Assay for human Octamer-Binding Transcription Factor (Oct) (AID 2282993). As to conditions: HepG2 Attagene cis-factorial Oct reporter, mRNA; actives raise or lower the signal. An outline of the steps:
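Multiplexed cis-reporter assay in human liver HepG2 cells, 24 h incubation. Reporter RNA amplified and labelled, then resolved by capillary electrophoresis; DMSO serves as negative control and baseline.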

Experiment [6] concerns the target Cellular tumor antigen p53 (Homo sapiens) (UniProt P04637). The experiment in a line: ATG_p53_CIS: Attagene CIS-FACTORIAL HepG2 Assay for human p53 Transcription Factor (AID 2282994). The following applies: HepG2 p53 cis-element reporter, Attagene mRNA; actives raise or lower the signal. The procedure, abridged: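 Multiplexed reporter mRNA assay in human HepG2 liver cells; cis-regulated units report endogenous factor activity. Values come from bidirectional curve fitting against DMSO negative control after 24 h treatment.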

Experiment [7] has as its target human Peroxisome Proliferator-activated Receptor alpha (PPARa), PPARA (gene 5465) (UniProt Q07869). Description: ATG_PPARa_TRANS: Attagene TRANS-FACTORIAL HepG2 Assay for human Peroxisome Proliferator-activated Receptor alpha (PPARa) (AID 2283001; active = hit-call score of the fitted dose curve at least 0.9, where 1 is the maximum). An outline of the steps:
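Read-out is fluorescence of reporter cDNA fragments resolved by capillary electrophoresis after RT-PCR. Human HepG2 liver cells carried transfected PPARa-Gal4 chimera and GAL4-UAS reporter units, treated 24 h; activity scored as increase over DMSO.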

Experiment [8] concerns the target human Peroxisome Proliferator-activated Receptor delta (PPARd), PPARD (gene 5467) (UniProt Q03181). Description: ATG_PPARd_TRANS: Attagene TRANS-FACTORIAL HepG2 Assay for human Peroxisome Proliferator-activated Receptor delta (PPARd) (AID 2283002; active = hit-call score of the fitted dose curve at least 0.9, where 1 is the maximum). The procedure, abridged: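 Cell-based TRANS reporter: HepG2, transient MRTU transfection, 24 h exposure. Readout = reporter mRNA (RT-PCR/CE, 6-FAM). Gain-of-signal fit vs DMSO control.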

For experiment [9], the target named is Nuclear receptor subfamily 1 group I member 2 (Homo sapiens) (UniProt O75469). The experiment in a line: ATG_PXR_TRANS: Attagene TRANS-FACTORIAL HepG2 Assay for human Pregnane X Receptor (PXR) (AID 2283008; active = hit-call score of the fitted dose curve at least 0.9, where 1 is the maximum). The procedure, abridged: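 Measures mRNA induction of a GAL4-UAS-driven reporter in human HepG2 cells transiently expressing PXR fused to Gal4, following 24 h treatment. DMSO served as negative control and baseline.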

The target in experiment [10] is human RAR-related Orphan Receptor beta (RORb), RORB (gene 6096) (UniProt Q92753). Description: ATG_RORb_TRANS: Attagene TRANS-FACTORIAL HepG2 Assay for human RAR-related Orphan Receptor beta (RORb) (AID 2283010; active = hit-call score of the fitted dose curve at least 0.9, where 1 is the maximum). The procedure, abridged:
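Readout is reporter-gene mRNA induction, detected as fluorescence after RT-PCR and capillary electrophoresis, fitted for gain of signal against DMSO controls. Transiently transfected HepG2 liver cells carrying GAL4-UAS reporter constructs were treated for 24 hours.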

For experiment [11], the target named is Peroxisome proliferator-activated receptor gamma (Homo sapiens) (UniProt P37231). The experiment in a line: ATG_PPARg_TRANS: Attagene TRANS-FACTORIAL HepG2 Assay for human Peroxisome Proliferator-activated Receptor-gamma (PPARg) (AID 2283007; active = hit-call score of the fitted dose curve at least 0.9, where 1 is the maximum). The procedure, abridged: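 Multiplexed reporter transcription units in HepG2, 24 h dosing, reporter transcripts quantified by fluorescent RT-PCR and capillary electrophoresis. Increase over DMSO scored.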

The target of experiment [12] is Retinoic acid receptor alpha (Homo sapiens) (UniProt P10276). The experiment in a line: ATG_RARa_TRANS: Attagene TRANS-FACTORIAL HepG2 Assay for human Retinoic Acid Receptor alpha (RARa) (AID 2283005; active = hit-call score of the fitted dose curve at least 0.9, where 1 is the maximum). An outline of the steps: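 Reporter transcripts, measured by RT-PCR with fluorescent labeling and capillary electrophoresis after 24 h dosing, reflect activity of an exogenous human RARa–GAL4 fusion in transiently transfected HepG2. Fitted for increase relative to DMSO.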

The target in experiment [13] is human Retinoic Acid Receptor gamma (RARg), RARG (gene 5916) (UniProt P13631). Description: ATG_RARg_TRANS: Attagene TRANS-FACTORIAL HepG2 Assay for human Retinoic Acid Receptor gamma (RARg) (AID 2283009; active = hit-call score of the fitted dose curve at least 0.9, where 1 is the maximum). An outline of the steps: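 Transient transfection of HepG2 with multi-reporter constructs, then 24 h chemical treatment. Total RNA isolated, reverse-transcribed, PCR-amplified, fluorescently labelled and resolved by capillary electrophoresis; activity scored as mRNA induction versus DMSO.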

Experiment [14] has as its target human Retinoic Acid Receptor beta (RARb), RARB (gene 5915) (UniProt P10826). The experiment in a line: ATG_RARb_TRANS: Attagene TRANS-FACTORIAL HepG2 Assay for human Retinoic Acid Receptor beta (AID 2283004; active = hit-call score of the fitted dose curve at least 0.9, where 1 is the maximum). The procedure, abridged:
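Fluorescent capillary-electrophoresis detection of GAL4-UAS reporter mRNA defines the endpoint, with induction over DMSO-treated wells scored as activity. Transiently transfected human hepatoma HepG2 cells expressing exogenous NR–Gal4 proteins are exposed to test chemicals for 24 h.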

Results filed as inconclusive are left out. Calls of active or inactive are those of the source. The calls were made as follows, unless noted: active = hit-call score of the fitted dose curve at least 0.9, where 1 is the maximum; inactive = score below 0.9.

Sequence of Myc proto-oncogene protein (Homo sapiens) (P01106 whole entry, looked up): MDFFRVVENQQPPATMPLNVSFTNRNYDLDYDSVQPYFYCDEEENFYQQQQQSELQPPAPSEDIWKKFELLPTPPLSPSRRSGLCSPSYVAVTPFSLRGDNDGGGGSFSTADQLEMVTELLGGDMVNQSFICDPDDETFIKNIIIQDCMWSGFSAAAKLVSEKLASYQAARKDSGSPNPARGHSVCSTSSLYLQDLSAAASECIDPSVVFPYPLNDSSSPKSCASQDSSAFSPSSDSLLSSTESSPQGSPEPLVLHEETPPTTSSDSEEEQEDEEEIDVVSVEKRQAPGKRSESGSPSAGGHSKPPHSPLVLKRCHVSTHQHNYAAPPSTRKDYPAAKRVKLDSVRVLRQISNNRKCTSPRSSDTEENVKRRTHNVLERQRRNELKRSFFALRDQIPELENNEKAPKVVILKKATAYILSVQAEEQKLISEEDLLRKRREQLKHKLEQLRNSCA
Sequence of human Retinoic Acid Receptor gamma (RARg), RARG (gene 5916) (P13631 whole entry, looked up): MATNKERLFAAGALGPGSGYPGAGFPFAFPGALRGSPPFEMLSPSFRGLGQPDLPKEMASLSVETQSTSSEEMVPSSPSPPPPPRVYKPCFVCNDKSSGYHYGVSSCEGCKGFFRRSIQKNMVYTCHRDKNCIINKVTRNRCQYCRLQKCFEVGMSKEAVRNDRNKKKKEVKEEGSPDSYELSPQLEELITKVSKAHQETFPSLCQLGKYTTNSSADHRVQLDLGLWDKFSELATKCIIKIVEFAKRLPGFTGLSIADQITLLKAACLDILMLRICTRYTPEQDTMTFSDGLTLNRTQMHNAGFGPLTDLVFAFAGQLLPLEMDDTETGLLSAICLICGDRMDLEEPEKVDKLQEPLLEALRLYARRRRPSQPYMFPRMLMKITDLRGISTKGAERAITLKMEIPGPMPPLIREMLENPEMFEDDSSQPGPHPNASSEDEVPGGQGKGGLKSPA
Sequence of Cellular tumor antigen p53 (Homo sapiens) (P04637 whole entry, looked up): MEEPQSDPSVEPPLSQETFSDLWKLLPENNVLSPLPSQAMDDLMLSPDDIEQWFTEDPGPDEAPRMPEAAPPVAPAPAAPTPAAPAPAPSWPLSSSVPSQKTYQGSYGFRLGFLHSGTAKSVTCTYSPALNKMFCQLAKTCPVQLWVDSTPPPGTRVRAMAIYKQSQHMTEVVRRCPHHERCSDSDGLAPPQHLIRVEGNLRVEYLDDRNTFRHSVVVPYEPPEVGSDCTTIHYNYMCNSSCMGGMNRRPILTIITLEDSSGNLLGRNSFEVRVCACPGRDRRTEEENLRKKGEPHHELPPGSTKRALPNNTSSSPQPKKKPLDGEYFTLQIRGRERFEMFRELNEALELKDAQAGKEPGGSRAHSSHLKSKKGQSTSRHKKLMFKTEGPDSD
Sequence of Nuclear receptor subfamily 1 group I member 2 (Homo sapiens) (O75469 whole entry, looked up, the tested form may be a part): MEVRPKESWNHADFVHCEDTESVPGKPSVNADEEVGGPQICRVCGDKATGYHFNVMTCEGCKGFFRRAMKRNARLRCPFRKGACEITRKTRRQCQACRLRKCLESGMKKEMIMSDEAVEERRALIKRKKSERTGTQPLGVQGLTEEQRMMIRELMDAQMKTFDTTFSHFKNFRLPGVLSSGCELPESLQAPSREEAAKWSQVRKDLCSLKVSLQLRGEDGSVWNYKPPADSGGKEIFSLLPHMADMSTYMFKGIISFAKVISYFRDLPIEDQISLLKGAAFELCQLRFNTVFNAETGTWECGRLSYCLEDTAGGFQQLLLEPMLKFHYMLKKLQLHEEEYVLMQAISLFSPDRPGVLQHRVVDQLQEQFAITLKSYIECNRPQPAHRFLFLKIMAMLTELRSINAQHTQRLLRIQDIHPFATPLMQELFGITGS
Sequence of human Peroxisome Proliferator-activated Receptor alpha (PPARa), PPARA (gene 5465) (Q07869 whole entry, looked up, the tested form may be a part): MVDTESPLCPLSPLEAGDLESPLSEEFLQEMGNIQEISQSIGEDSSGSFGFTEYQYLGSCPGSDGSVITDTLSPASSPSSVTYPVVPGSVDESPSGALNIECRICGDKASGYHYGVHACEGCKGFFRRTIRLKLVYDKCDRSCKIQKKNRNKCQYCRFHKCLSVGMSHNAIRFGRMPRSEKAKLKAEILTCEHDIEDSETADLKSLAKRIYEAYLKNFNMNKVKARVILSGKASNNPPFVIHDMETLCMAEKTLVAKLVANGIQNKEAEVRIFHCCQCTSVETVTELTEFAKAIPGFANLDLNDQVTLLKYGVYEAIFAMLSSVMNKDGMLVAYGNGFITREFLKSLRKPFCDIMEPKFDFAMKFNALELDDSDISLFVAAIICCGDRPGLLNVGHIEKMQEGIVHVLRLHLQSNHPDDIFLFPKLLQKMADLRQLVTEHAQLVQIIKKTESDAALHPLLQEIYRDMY
Sequence of human Retinoic Acid Receptor beta (RARb), RARB (gene 5915) (P10826 whole entry, looked up, the tested form may be a part): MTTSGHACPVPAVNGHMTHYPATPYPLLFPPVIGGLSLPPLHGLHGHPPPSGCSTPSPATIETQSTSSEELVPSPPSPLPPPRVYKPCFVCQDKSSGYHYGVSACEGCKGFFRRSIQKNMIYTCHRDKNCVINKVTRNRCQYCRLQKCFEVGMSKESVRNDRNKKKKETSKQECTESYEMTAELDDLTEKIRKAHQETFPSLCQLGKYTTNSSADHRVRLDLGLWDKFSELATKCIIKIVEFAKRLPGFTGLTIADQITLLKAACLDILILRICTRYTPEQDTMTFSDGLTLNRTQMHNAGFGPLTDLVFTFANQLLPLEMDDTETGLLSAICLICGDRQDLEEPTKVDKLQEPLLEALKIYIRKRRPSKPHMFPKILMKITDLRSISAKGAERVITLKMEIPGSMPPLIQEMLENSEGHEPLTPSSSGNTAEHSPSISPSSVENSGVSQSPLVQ
Sequence of Peroxisome proliferator-activated receptor gamma (Homo sapiens) (P37231 whole entry, looked up): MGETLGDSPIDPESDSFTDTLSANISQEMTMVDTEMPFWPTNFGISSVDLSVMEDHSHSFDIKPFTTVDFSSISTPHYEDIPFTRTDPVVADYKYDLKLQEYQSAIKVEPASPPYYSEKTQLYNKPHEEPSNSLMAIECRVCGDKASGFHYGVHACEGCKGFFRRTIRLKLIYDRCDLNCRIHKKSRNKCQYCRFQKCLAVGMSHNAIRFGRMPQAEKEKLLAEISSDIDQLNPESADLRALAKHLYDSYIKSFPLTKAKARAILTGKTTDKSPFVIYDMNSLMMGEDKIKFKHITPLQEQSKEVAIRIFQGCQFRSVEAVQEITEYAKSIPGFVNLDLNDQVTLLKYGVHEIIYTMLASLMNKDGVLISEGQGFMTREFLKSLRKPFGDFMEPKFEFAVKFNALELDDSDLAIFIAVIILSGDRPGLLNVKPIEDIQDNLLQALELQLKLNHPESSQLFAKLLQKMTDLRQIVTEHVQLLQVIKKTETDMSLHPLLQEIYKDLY
Sequence of human Peroxisome Proliferator-activated Receptor delta (PPARd), PPARD (gene 5467) (Q03181 whole entry, looked up): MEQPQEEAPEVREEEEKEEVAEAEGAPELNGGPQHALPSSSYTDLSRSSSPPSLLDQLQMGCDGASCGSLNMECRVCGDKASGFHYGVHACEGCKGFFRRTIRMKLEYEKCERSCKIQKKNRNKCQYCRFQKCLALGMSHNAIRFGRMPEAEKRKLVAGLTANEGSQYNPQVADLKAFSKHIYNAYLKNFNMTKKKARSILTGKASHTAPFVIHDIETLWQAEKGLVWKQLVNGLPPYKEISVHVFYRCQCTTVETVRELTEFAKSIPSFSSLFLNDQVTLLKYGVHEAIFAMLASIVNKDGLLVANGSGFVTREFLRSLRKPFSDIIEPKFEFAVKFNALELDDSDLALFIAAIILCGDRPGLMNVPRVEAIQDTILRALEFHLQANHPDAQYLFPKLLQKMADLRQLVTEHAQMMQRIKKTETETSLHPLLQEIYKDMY
Sequence of human RAR-related Orphan Receptor beta (RORb), RORB (gene 6096) (Q92753 whole entry, looked up, the tested form may be a part): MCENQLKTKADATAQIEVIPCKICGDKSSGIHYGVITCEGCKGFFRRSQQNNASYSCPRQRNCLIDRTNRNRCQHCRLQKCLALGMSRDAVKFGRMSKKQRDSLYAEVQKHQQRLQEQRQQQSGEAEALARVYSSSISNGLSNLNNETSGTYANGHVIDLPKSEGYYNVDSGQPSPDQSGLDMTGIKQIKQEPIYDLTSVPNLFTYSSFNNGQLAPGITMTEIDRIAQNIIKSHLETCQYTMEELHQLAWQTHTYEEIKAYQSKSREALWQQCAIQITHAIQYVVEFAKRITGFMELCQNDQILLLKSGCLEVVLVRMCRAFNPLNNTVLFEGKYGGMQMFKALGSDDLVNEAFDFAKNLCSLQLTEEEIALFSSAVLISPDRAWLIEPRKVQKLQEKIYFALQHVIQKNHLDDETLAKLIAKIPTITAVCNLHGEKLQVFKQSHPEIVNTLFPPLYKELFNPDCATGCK
Sequence of Retinoic acid receptor alpha (Homo sapiens) (P10276 whole entry, looked up, the tested form may be a part): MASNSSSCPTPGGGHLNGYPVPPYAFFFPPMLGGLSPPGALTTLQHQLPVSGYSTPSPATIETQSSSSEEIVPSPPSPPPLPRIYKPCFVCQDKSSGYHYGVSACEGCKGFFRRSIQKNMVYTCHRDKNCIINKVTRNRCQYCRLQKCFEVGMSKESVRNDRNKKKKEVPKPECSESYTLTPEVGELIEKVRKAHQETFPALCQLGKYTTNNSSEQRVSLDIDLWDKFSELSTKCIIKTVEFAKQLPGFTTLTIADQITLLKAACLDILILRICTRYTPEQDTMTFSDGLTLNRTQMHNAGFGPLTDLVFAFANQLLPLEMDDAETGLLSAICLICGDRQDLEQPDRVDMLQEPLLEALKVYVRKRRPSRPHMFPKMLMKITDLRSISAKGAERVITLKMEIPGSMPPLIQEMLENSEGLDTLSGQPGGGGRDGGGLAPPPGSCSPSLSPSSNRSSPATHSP

Consider `O=[N+]([O-])c1ccc(CO)cc1`, for which the compound was classed as inactive in [1], in experiment [2], in [3], in experiment [4], in experiment [5] and in [6]. Further, the outcome in [7], in experiment [8], in experiment [9] and in experiment [10] was inactive.

Turning to `CC(C)=CCC[C@H](C)CCO`, the compound was called inactive in [1], in experiment [2], in experiment [3], in experiment [4], in [5] and in [6]. The compound was classed as inactive in experiment [8], in [11] and in [9].

For the compound `Cc1cc(O)c(Cl)c(C)c1Cl`, the result in experiment [1], in experiment [2], in experiment [3], in [5], in experiment [6] and in experiment [7] was inactive. The AC50 (usually the concentration giving half of the maximal activity seen) is 33.4 µM (active) in experiment [4], 21.9 µM (active) in [11] and 26.4 µM (active) in [9].

For the compound `CC(=O)C=CC1C(C)=CCC(C)C1(C)C` (stereo unspecified), the call in experiment [1], in experiment [2], in experiment [3], in [5], in experiment [6] and in [8] was inactive. Also, the compound was classed as inactive in [11]. In addition, the AC50 in [4] is 27.8 µM (active).

With `O=S(=O)(O)c1ccccc1C=Cc1ccc(-c2ccc(C=Cc3ccccc3S(=O)(=O)O)cc2)cc1`, the compound was called inactive in experiment [1], in experiment [2], in [3], in [4], in [5] and in experiment [6]. Further, the call in [7], in experiment [12] and in experiment [11] was inactive.

In the case of `CC1=Nc2ccc3ccccc3c2C1(C)C`, the outcome in experiment [1], in experiment [2], in experiment [3], in experiment [5], in [6] and in experiment [7] was inactive. In addition, the call in [13] was inactive. For the same compound, the AC50 in experiment [4] is 100 µM (active); in experiment [11], 40.5 µM (active); in [9] it was 2.65 µM (active).

For `CCC(CO)CO`, the compound was called inactive in [1], in experiment [2], in experiment [3], in experiment [4], in [5] and in experiment [6]. Also, the outcome in experiment [7], in experiment [14], in experiment [9] and in experiment [10] was inactive.

In the case of `CC=CC(F)(F)C(F)(F)C(F)(F)F`, the compound was classed as inactive in experiment [1], in experiment [2], in experiment [3], in [4], in experiment [5] and in experiment [6]. The outcome in experiment [7], in [8] and in experiment [9] was inactive.

On to `C[C@]12CCC(=O)C=C1CC[C@@H]1[C@@H]2C(=O)C[C@@]2(C)[C@H]1CC[C@]2(O)C(=O)CO`, for which the compound was called inactive in experiment [1], in [2], in [3], in experiment [4], in experiment [5] and in experiment [6]. Besides, the compound was classed as inactive in experiment [8] and in experiment [11]. Further, the AC50 in [9] is 26.9 µM (active).

For the compound `O=[N+]([O-])C1(Br)COCOC1`, the compound was classed as inactive in experiment [1], in [2], in [4], in [5], in experiment [7] and in experiment [14]. Moreover, the call in experiment [11] was inactive. The AC50 in experiment [3] is 51.7 µM (active); in [6] it was 53.8 µM (active).

Consider `CCCNC(=O)NS(=O)(=O)c1ccc(Cl)cc1`, for which the result in [1], in [2], in experiment [3], in experiment [4], in experiment [5] and in experiment [6] was inactive. The outcome in [8], in [14], in experiment [12], in [13] and in [10] was inactive.

As for `CCN(CCO)c1cccc(C)c1`, the result in [1], in [2], in experiment [3], in experiment [4], in experiment [5] and in [6] was inactive. For the same compound, the call in experiment [8], in [11] and in [13] was inactive. Besides, the AC50 in [9] was 27 µM (active).

Regarding `CCOc1ccc(N)c([N+](=O)[O-])c1`, the outcome in experiment [1], in experiment [2], in experiment [3], in experiment [4], in experiment [5] and in [6] was inactive. Moreover, the call in experiment [7] and in experiment [9] was inactive.

The values above are taken from PubChem BioAssay (EPA / NIEHS).
